Key:
Experiment in all cases: PBM binding z-score (relative to random genomic background probes); higher = stronger binding; sequences stand for … in GC…GCGATTGACAGCGTAGAATGAAGG
[1] = tested on: RARb homodimer (NR concentration 270 nM)
How it was run: (§1)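 Scanned fluorescence from custom Agilent 4×180K protein-binding microarrays was regression-normalized. Binding z-scores use random background probes as reference. Ligand-free nuclear receptor dimers were incubated on the arrays for 1 h and detected with antibodies against each partner (one per run).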

[2] = tested on: RARg:RXRa (NR concentration 270 nM, RXRa partner concentration 90 nM)
How it was run: as §1

[3] = tested on: RARg homodimer (NR concentration 270 nM)
How it was run: as §1

[4] = tested on: RXRa DBDmut IVT, anti-RXR (DBD mutation: RXRa K156A/R161A, NR concentration 90 nM)
How it was run: as §1

[5] = tested on: RXRa homodimer (NR concentration 180 nM)
How it was run: as §1

[6] = tested on: THRa:RXRa (NR concentration 90 nM, RXRa partner concentration 90 nM)
How it was run: as §1

[7] = tested on: THRa homodimer (NR concentration 90 nM)
How it was run: as §1

[8] = tested on: VDR homodimer (NR concentration 270 nM)
How it was run: as §1

Sequence | PBM binding z-score [1] | PBM binding z-score [2] | PBM binding z-score [3] | PBM binding z-score [4] | PBM binding z-score [5] | PBM binding z-score [6] | PBM binding z-score [7] | PBM binding z-score [8]
TCTAGTTGGTCAAAGCTCACACACTCGAAATGCG | 0.587 | 0.584 | 0.77 | 1.37 | 0.769 | 0.0893 | 0.269 | 0.0543
TTCCCAAGGTGAAAGGTCGTTGATGCACGCCTTG | 3.14 | 4.25 | 2.13 | 0.532 | 5.91 | 3.6 | 1.4 | 1.52
ATACCAAGGTGATCGTGAGGTCATTGATACTAAC | 4.17 | 4.94 | 3.31 | 1.63 | 3.99 | 4.6 | 4.6 | 4.77
GGAACGAGGGCAAAGTTGATAGGATCTGTCGACG | 1.32 | 2.19 | 1.89 | 2.92 | 2.12 | 1.36 | -0.0299 | 1.34
CGTCAAAGTTCAACTAAGATAACGTAAAGCACGC | 3.75 | 5.82 | 6.58 | 4.65 | 5.25 | 2.98 | 0.329 | 3.75
CTCGAAAGGTCGTGCACAGGTGAGTATACCAAAC | 3.18 | 5.89 | 4.46 | 2.16 | 5.32 | 3.21 | 0.254 | 1.42
TAGCCCAGGTCATGCGGGCCAGTATAGTGTCGGC | 2.94 | 4.07 | 3.99 | 1.22 | 3.45 | 3.85 | 2.4 | 1.49
CGAACTAGGTCAAGGTCAAAGTCGGTTTGTGCCA | 4.96 | 5.97 | 6.77 | 3.12 | 5.78 | 4.11 | 3.7 | 4.23
CAAACTAGGTCCCCGGAAGGTCAAAGTCCGCATG | 4.26 | 4.15 | 3.32 | 0.0846 | 3.49 | 2.91 | 1.33 | 2.2
CCTACTGGGGCAAGGTTACCATAACGCACAGCCA | 1.26 | 1.22 | 1.37 | -0.688 | 1.02 | 1.14 | 0.409 | 0.0551
GGAACGAGGGCAAGTTGATAGGAGAGTTTGATGG | 1.61 | 1.72 | 2.08 | 2.4 | 0.681 | 1.27 | 0.249 | 2.23
TCTTGTAGATCAGCAGGTTTAGAAAGCTGGCCAA | -0.607 | -0.508 | -0.884 | 0.412 | -0.374 | -0.307 | -0.755 | -0.457
AGAATGAGGTAACCAAAGATCAGGGAAACGCTTG | -0.385 | 0.568 | 0.561 | -0.346 | 0.827 | 2.05 | 0.539 | -0.262
CGAAGTAGGTCAGAACAGGACAGTGAAGGATGAT | 2.04 | 2.23 | 3.23 | 0.286 | 1.37 | 3.52 | 0.146 | 0.1
TCTTGTAGATGAAGCAGGTTAAGAAAGCCTGAGT | -0.21 | -0.0639 | -0.213 | 0.667 | 0.257 | -0.0515 | -0.455 | -0.176
TCTTGTAGATCACTAGAGGTTAAGAAAGTGCGCT | 1.33 | 0.919 | 0.66 | 0.477 | 1.6 | 2.43 | -0.317 | 0.162
TTACCATGGTGAGCTGAGGTCGTTGATCCAACTC | 0.61 | 0.0619 | -0.479 | -0.0297 | 0.594 | 2.81 | 1.14 | 1.7
AATACACGGTCACTAGGCCAGAGTAGGTACGAAT | 1.85 | 1.78 | 2.19 | 0.0529 | 0.672 | 0.48 | -0.267 | 0.314
TAGACTAGGTCAGATCGGGCCAGTATACGCTATA | 1.99 | 2.46 | 3.56 | -0.416 | 1.24 | 3.92 | -0.175 | -0.33
